# UBC13 inh: blocks human UBC13 polyubiquitin chain formation; P61088; TR-FRET; inhibition, % at 20 µM; 330,000 tested, 0.47% active; in the data active means inhibition above about 45%, passing the limit was not always enough
# UHRF1 MBD2 ctr: blocks human UHRF1 binding to methylated DNA | UHRF1 binding to methylated oligo, TR-FRET | AID 687016 | inhibition, % at 4.4 µM | 370,000 tested, 0.75% active; in the data active means inhibition above about 21%;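 further: UHRF1 SRA domain binding a hemimethylated CpG hairpin DNA probe; 0% = median of test compound wells and 100% = reference inhibitor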
# Target sequence (Q96T88 whole entry, looked up, the tested form may be a part): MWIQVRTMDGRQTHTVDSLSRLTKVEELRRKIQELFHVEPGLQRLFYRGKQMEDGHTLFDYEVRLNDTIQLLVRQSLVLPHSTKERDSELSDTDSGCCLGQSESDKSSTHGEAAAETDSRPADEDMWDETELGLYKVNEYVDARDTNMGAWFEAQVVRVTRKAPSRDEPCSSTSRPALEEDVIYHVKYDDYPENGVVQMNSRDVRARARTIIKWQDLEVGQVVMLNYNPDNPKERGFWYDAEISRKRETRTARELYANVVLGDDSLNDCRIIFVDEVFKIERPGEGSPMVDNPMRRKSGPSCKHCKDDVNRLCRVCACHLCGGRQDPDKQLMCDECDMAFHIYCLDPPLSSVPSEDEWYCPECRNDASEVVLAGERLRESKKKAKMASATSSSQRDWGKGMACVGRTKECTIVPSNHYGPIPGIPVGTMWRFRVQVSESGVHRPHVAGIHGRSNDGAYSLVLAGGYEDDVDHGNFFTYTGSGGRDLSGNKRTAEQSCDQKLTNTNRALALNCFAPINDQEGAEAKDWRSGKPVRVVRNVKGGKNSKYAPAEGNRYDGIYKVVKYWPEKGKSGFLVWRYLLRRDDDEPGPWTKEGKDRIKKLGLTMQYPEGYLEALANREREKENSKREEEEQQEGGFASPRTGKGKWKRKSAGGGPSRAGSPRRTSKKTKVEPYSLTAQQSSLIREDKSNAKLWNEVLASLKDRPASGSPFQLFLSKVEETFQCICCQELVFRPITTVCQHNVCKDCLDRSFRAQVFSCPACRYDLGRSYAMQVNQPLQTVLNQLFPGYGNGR
# Neddyl block: inhibitors of human cullin neddylation | 360,000 tested, 0.58% active | TR-FRET cullin neddylation, biochemical | calls only at 25 µM | P61081+Q13564; in the data active means inhibition above about 36%
# MBD2 inh: MBD2-methylated oligo binding inhibition | Q9UBB5 | TR-FRET, MBD2 binding to methylated oligonucleotide | inhibition, % at 4.4 µM | 370,000 tested, 0.31% active | AID 686964; in the data active means inhibition above about 13%
# Neddyl conf: confirmation of human cullin neddylation inhibitors; shares compounds with Neddyl block; calls only at 25 µM; TR-FRET cullin neddylation biochemical assay; 1,800 tested, 13% active; in the data active means inhibition above about 40%;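 further: neddylation substrate is the cullin 1 ring ligase complex with SKP2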
# The depositor's hits bear a star; i = inactive; . = not tested or not shown; + = active, no number. Sampled rows, rich in hits. Any-hit rate of the full collection: about 1.8%.
SMILES,UBC13 inh,UHRF1 MBD2 ctr,Neddyl block,MBD2 inh,Neddyl conf
CCCCCCCCCCn1c2c(c(=N)c3c1CCC3)CCC2,61.9*,1.5,i,-2.5,.
CC(OC(=O)c1snc(C(=O)NC2CCCCC2)c1N)C(=O)NC(C)(C)C (centres undefined),8.8,-2.3,+,-1.0,+
CCc1ccc(NC(=O)c2ccc(-n3cncn3)c([N+](=O)[O-])c2)cc1,-5.9,-1.2,i,1.5,.
NC(=O)CCC(=O)N1CCCC(C(=O)c2ccc3c4c(cccc24)CC3)C1 (centres undefined),0.7,2.1,+,3.0,i
c1coc(CNc2nc(N3CCCCC3)nc3ccccc23)c1,22.2,1.3,+,0.4,i
COC(=O)c1c(-c2cccnc2)csc1NC(=O)c1cc(C)on1,6.3,3.3,i,0.0,.
Cc1nc2ccccc2n(CC(=O)Nc2cc(Cl)cc(Cl)c2)c1=O,-8.8,-3.2,i,-3.0,.
O=C(Cn1cnc2sc(-c3ccccc3)cc2c1=O)NCc1ccccc1,1.2,2.5,i,3.6,.
O=C(N/N=C/c1ccccc1O)C1(O)c2ccccc2-c2ccccc21,10.5,-2.0,+,0.8,i
O=C(COC(=O)c1cc(-c2ccc(F)cc2)nc2ccccc12)NCC1CCCO1 (centres undefined),-1.7,-4.5,+,-1.2,i
CN(C)c1cccc(C(=O)NCc2ccccc2)c1,11.6,-0.1,+,-3.5,i
CN1CCN(CC(=O)Nc2cc(N(C)C)nc3ccccc23)CC1,0.6,11.4,+,7.0,i
Cc1cccc(C)c1OCc1cc(C(=O)N2CCCC2c2nonc2C)no1 (centres undefined),2.2,0.1,i,3.2,.
CCOC(=O)C1(C)CCCN(C(=O)c2ccccc2)C1 (centres undefined),.,2.7,i,-5.8,.
O=C(O)c1cccc2cc(-c3ccccc3)oc(=O)c12,6.9,1.9,.,-0.1,.
Cc1c(CC(=O)O)c(=O)oc2cc(OCc3ccc(Cl)cc3)ccc12,-1.0,-1.5,.,-2.9,.
CC(C)(CNC(=O)c1cc2ccccc2o1)N1CCOCC1,-4.0,0.0,i,0.6,.
O=C(COC(=O)/C=C/c1cccc(F)c1)NCc1ccc2c(c1)OCO2,.,0.0,i,2.0,.
CCN1C(=O)c2cccc3c(S(=O)(=O)NCc4ccco4)ccc1c23,2.2,-6.4,+,0.3,i
CCOc1ccc(CNC(=O)CCS(=O)(=O)Cc2ccccc2C)cc1OC,-1.1,3.0,i,6.7,.
N=C1C(=O)OCC1c1ccccc1NC(=O)c1ccc(F)cc1 (centres undefined),-8.1,50.9*,i,-1.4,.
Cc1ccc2nc3ccc(N4CCCCCCC4)nn3c(=O)c2c1,15.1,-0.7,+,0.8,i
NNS(=O)(=O)c1ccc2c(c1)Cc1cc(S(=O)(=O)NN)ccc1-2,-6.9,5.1,i,3.8,.
CCN1CCN(S(=O)(=O)c2ccc3c4c(cccc24)C(=O)N3CC)CC1,3.4,-0.4,+,-1.6,.
CCn1cc(C(=O)O)c(=O)c2cc(F)c(N3CCN(C(=O)Nc4ccccc4)CC3)cc21,43.7,5.7,+,1.6,i
SMILES,UBC13 inh,UHRF1 MBD2 ctr,Neddyl block,MBD2 inh,Neddyl conf
NNC(=O)c1oc2nc(-c3ccc(Cl)cc3)cc(-c3ccccc3)c2c1N,.,-3.8,+,9.7,i
Cc1cc2nc(-c3nnnn3-c3c(C)cccc3C)c(=O)[nH]c2cc1C,.,1.5,+,-2.4,i
O=C1c2cccc3cccc(c23)C(=O)N1Cc1ccccc1,25.2,0.5,i,3.7,.
Cc1cccc(Nc2ncnc3onc(-c4cccc(Cl)c4)c23)c1C,7.4,24.2*,i,-1.0,.
CCn1c(=O)c(-c2ccccc2)c(O)c2ccccc21,5.5,-1.1,+,-6.1,+
COc1cc(-c2cc3nc(C)c(C)c(=O)n3[nH]2)cc(OC)c1OC,5.5,7.4,+,9.6,i
CC(=O)Nc1cccc(-c2ccnc3c2CC(C)(C(=O)NC(C)C)O3)c1 (centres undefined),.,0.7,i,-0.5,.
O=C(CSc1n[nH]c(=O)n1-c1ccc2c(c1)OCCO2)Nc1ccccc1,-10.7,27.4*,i,-2.4,.
COc1ccc(C(=O)N2CCc3cc(OC)c(OC)cc3C2c2ccc(OC)c(OC)c2)cc1OC (centres undefined),-1.3,-1.8,i,-1.7,.
CC(C)c1nnc(NC(=O)c2ccc(N3C(=O)CCC3=O)cc2)s1,-2.9,1.7,i,-4.5,.
CCOC(=O)CSc1nc2sc(C)c(C)c2c(=O)n1C,-1.3,1.2,i,2.3,.
COc1ccc(C2C(C#N)=C(N)Oc3cc(O)ccc32)cc1Cl (centres undefined),7.6,2.2,+,-0.1,i
O=C(COC(=O)c1ccccc1O)Nc1cc(S(=O)(=O)N2CCCCCC2)ccc1Cl,-0.6,4.0,+,5.8,.
COc1cccc(CN2CCC(C(=O)Nc3ccc(-c4cccc(C)c4)cc3)CC2)c1O,26.9,70.6*,i,8.8,.
CCOCCCn1c(C)nc2c(c1=O)c1nc3ccccc3nc1n2-c1ccc(C)cc1,4.7,.,+,.,i
CCSC1=C(C#N)C(c2ccc(C)o2)CC(=O)N1 (centres undefined),-5.1,0.2,+,0.2,i
C#CCOc1ccc(C2C(C#N)=C(N)Oc3cc(O)ccc32)cc1 (centres undefined),5.8,1.8,+,1.3,i
Nc1nc(Br)c2c(F)cccc2c1-c1ccc(F)cc1,11.2,6.7,+,5.0,i
O=C(c1ccc(F)cc1)N1CCN(Cc2ccccc2)CC1,-2.0,0.1,i,-4.0,.
CCOC(=O)c1cc(OC)c2cccc(CN3CCCC(C)(C(=O)NCCOC)C3)c2c1 (centres undefined),.,1.0,i,-2.7,.
O=C1CN(C(=O)c2ccccn2)c2ccccc2N1,7.3,0.7,i,5.6,.
CN(C)/C=C/c1oc2ccc(O)cc2c1[N+](=O)[O-],i,-21.8,i,-15.8,.
O=C(NNC(=O)c1csc(-c2cnccc2C(F)(F)F)n1)c1ccc(C(F)(F)F)cc1,-8.0,1.4,+,-1.3,i
CCCC(C(=O)NC(C)(C)C)N(Cc1ccccc1)C(=O)c1snc(C(N)=O)c1N (centres undefined),.,1.0,i,-4.6,.
CCOC(=O)COc1ccccc1/C=N\NC(=O)c1cc2c(ccc3ccccc32)o1,-21.4,-0.8,+,0.2,.
SMILES,UBC13 inh,UHRF1 MBD2 ctr,Neddyl block,MBD2 inh,Neddyl conf
Cc1cccc(N2CCN(C(=O)C3CCN(S(=O)(=O)c4cccc5nsnc45)CC3)CC2C)c1 (centres undefined),-14.4,-0.6,i,5.0,.
Cc1cccn2c(=O)c(C=NCc3ccccc3)c(NCCO)nc12,-0.1,0.7,+,-0.8,+
O=C(CN1CCN(C(=O)c2ccco2)CC1)Nc1ccccc1,-5.0,-0.8,i,1.1,.
Cc1cc(NS(=O)(=O)c2ccc(NC(=O)Cc3cccs3)cc2)no1,6.1,.,i,.,.
C[C@H](O)C(=O)C1=Nc2c(nc(N)[nH]c2=O)NC1,-12.4,-2.1,+,-5.8,i
O=C(CSc1nncs1)Nc1ccc2c(c1)OCCO2,5.9,-2.3,i,3.0,.

# Source: PubChem BioAssay
